From PubChem BioAssay (Tox21)
Results filed as inconclusive are left out. A call without a number means that no potency is given here. A number with no mark means an inactive call. The source made the active and inactive calls. Unless noted, calls follow the shape of the dose curve; as a rule, active = well fitted curve in the direction sought with a large enough effect in the repeat runs; inconclusive = weak or mixed curves; inactive = no such curve, though single readings can be large; an effect the other way counts as inactive or inconclusive.

Legend:
[1] = qHTS assay to identify small molecule antagonists of the estrogen related receptor (ERR) signaling pathway from Tox21 library - cell viability counter screen (AID 1224834); also: nearly all actives have a fitted effect of over 30% in size; also: potency is read from the fitted curve at half-maximal effect
Procedure, shortened: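 CellTiter-Fluor fluorescence, read after 30 min at 37 C, measures viability of ERR cells. Cells plated at 2,000/well and incubated 6 h before pin-tool compound addition, then exposed 17.5 hours at 37 C.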

[2] = target: Luciferin 4-monooxygenase (Photinus pyralis) (UniProt P08659); assay: qHTS assay to identify small molecule inhibitors of firefly luciferase (AID 1224835); also: nearly all actives have a fitted effect of over 25% in size; also: potency is read from the fitted curve at half-maximal effect
Procedure, shortened: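 Quantitative HTS format; KM concentrations of both substrates. Purified P. pyralis FLuc activity quantified from luminescence images.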

[3] = qHTS assay to identify small molecule agonists of the constitutive androstane receptor (CAR) signaling pathway - cell viability counter screen (AID 1224836); also: series mostly up to about 92 µM; nearly all actives have a fitted effect of over 45% in size
Procedure, shortened: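 Counter screen multiplexed with the CAR reporter readout: HepG2 cells co-transfected with hCAR and the CYP2B6-2.2kb construct receive a 15-concentration compound series and 0.75 uM PK11195 (final), then CellTiter-Fluor fluorescence is read after 23 h.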

[4] = target: Nuclear receptor subfamily 1 group I member 3 (Homo sapiens) (UniProt Q14994); assay: qHTS assay to identify small molecule antagonists of the constitutive androstane receptor (CAR) signaling pathway (AID 1224838);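 also: HepG2 cells stably expressing hCAR with CYP2B6 luciferase reporter stimulated by CITCO; nearly all actives have a fitted effect of over 40% in size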
Procedure, shortened: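 Antagonism measured as luciferase signal (ONE-Glo, 30 min, room temperature) in CAR-stimulated cells: HepG2-CYP2B6-hCAR double-stable line exposed 24 hr at 37 C to compound in a 15-point series plus 50 nM CITCO.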

[5] = target: Nuclear receptor subfamily 1 group I member 3 (Homo sapiens) (UniProt Q14994); assay: qHTS assay to identify small molecule agonists of the constitutive androstane receptor (CAR) signaling pathway (AID 1224839); also: nearly all actives have a fitted effect of over 15% in size; also: potency is read from the fitted curve at half-maximal effect; as to activation: series mostly up to about 92 µM
Procedure, shortened: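 A 15-concentration quantitative screen uses HepG2 cells co-transfected stably with human CAR and CYP2B6-2.2kb reporter. Treatment lasts 24 h with 0.75 uM PK11195 final present; ONE-Glo luminescence is the signal.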

[6] = qHTS assay to identify small molecule antagonists of the estrogen related receptor signaling pathway with the pleiotropic PPARgamma coactivator (PGC) from Tox21 10K library - cell viability counter screen (AID 1224840; active = well fitted cell-killing curve with a large enough effect in the repeat runs, not every such curve was filed as active; also: nearly all actives have a fitted effect of over 40% in size)
Procedure, shortened: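 Counter-screen for cytotoxicity: after 17.5 h compound exposure at 37 C, CellTiter-Fluor reagent added to PGC/ERR cells for 30 min and fluorescence read. Cells were seeded at 2,000 per well 6 h before dosing.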

[7] = target: Thyrotropin receptor (Homo sapiens) (UniProt P16473); assay: qHTS assay to identify small molecule agonists of the thyroid stimulating hormone receptor (TSHR) signaling pathway (AID 1224843; calls by dose curve; also: nearly all actives have a fitted effect of over 45% in size)
Procedure, shortened: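 Compounds are titrated over 15 concentrations, in triplicate, onto TSHR-HEK293 cells seeded at 800/well. Plates sit 30 min at room temperature before cAMP-d2 and anti-cAMP cryptate are added; signal is read after a further hour.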

[8] = qHTS assay to identify small molecule agonists of the hypoxia (HIF-1) signaling pathway - cell viability counter screen (AID 1224844; calls by dose curve; also: nearly all actives have a fitted effect of over 50% in size; also: potency is read from the fitted curve at half-maximal effect)
Procedure, shortened: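 Cytotoxicity measured by CellTiter-Glo ATP luminescence in the wells also read for beta-lactamase signal. Cells were HRE-bla ME-180 (2,000/well, 0.5% dialyzed FBS), exposed to compounds for 17 h at 37C.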

[9] = qHTS assay to identify small molecule agonists of the hypoxia (HIF-1) signaling pathway (AID 1224846; active = well fitted activation curve with a large enough effect in the signal ratio in the repeat runs, not every such curve was filed as active; the % refers to the signal ratio)
Procedure, shortened: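 Compounds added to ME-180 cells carrying hypoxia-response-element beta-lactamase reporter (0.5% dialyzed FBS, 5 h preplating), 17 h at 37C; agonist activity detected by CCF4-AM B/G FRET read-out.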

[10] = qHTS assay to identify small molecule agonists of H2AX - cell viability counter screen (AID 1224847; calls by dose curve; also: nearly all actives have a fitted effect of over 30% in size; also: potency is read from the fitted curve at half-maximal effect)
Procedure, shortened: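 We seed wild-type CHO-K1 cells overnight, treat them for 3 hr at 37C with compounds in 15-concentration series, and quantify remaining viability by CellTiter-Glo luminescence.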

[11] = qHTS assay to identify small molecule antagonists of the constitutive androstane receptor (CAR) signaling pathway - cell viability counter screen (AID 1224837); also: series mostly up to about 92 µM; nearly all actives have a fitted effect of over 45% in size
Procedure, shortened: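 Cytotoxicity counter-screen: CellTiter-Fluor fluorescence after 23 h compound exposure (15-point qHTS) in double-stable HepG2-CYP2B6-hCAR cells, with 50 nM CITCO added.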

[12] = qHTS assay to identify small molecule agonists of H2AX (AID 1224845; active = well fitted activation curve with a large enough effect in the signal ratio in the repeat runs, not every such curve was filed as active; the % refers to the signal ratio; also: potency is read from the fitted curve at half-maximal effect)
Procedure, shortened: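 Wild-type CHO-K1 cells plated overnight, then exposed 3 hr at 37C to compounds at 15 concentrations (0.76% DMSO). Lysed, then HTRF anti-pH2AX(S139)-cryptate/anti-H2AX-d2 detection after 24 hr at room temperature; emissions 665 and 620 nm.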

[13] = qHTS assay to identify small molecule antagonists of the estrogen related receptor signaling pathway with the pleiotropic PPARgamma coactivator (PGC) from Tox21 10K library (AID 1224841; call rule not given here; also: actives are mostly falling curves and most rising ones were filed inactive; nearly all actives have a fitted effect of over 50% in size; also: potency is read from the fitted curve at half-maximal effect)
Procedure, shortened: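 Luminescence (One-Glo, 30 min at room temperature) after 18 h compound treatment at 37 C of PGC/ERR reporter cells plated at 2,000 cells/well and settled 6 h beforehand.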

[14] = qHTS assay to identify small molecule agonists of the estrogen related receptor signaling pathway with the pleiotropic PPARgamma coactivator (PGC) from Tox21 10K library (AID 1224842); also: nearly all actives have a fitted effect of over 15% in size
Procedure, shortened: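 PGC/ERR reporter cells (NTP line) were seeded 2,000 per well, rested 6 h at 37 C/5% CO2, then pin-dosed with compounds in DMSO for 18 h at 37 C; luciferase read by One-Glo luminescence after 30 min at room temperature.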

[15] = qHTS assay to identify small molecule antagonists of the estrogen related receptor (ERR) signaling pathway from Tox21 library (AID 1224848); also: nearly all actives have a fitted effect of over 50% in size; also: potency is read from the fitted curve at half-maximal effect
Procedure, shortened: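 First, 2,000 ERR cells per well were plated and held 6 h at 37 C/5% CO2. Next, compounds in DMSO were pinned in and left 18 h at 37 C. Finally, ONE-Glo was added and luminescence read after 30 min at room temperature.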

Sequence of Nuclear receptor subfamily 1 group I member 3 (Homo sapiens) (Q14994 whole entry, looked up): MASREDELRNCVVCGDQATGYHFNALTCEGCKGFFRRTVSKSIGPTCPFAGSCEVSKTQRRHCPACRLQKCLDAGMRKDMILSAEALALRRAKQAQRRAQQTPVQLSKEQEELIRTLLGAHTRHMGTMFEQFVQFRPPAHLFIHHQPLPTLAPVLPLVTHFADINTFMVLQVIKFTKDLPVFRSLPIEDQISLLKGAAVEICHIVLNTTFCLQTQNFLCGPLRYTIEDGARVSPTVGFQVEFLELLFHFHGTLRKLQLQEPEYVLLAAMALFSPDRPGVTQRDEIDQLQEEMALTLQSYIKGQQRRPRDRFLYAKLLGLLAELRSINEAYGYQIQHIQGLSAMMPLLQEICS
Sequence of Thyrotropin receptor (Homo sapiens) (P16473 whole entry, looked up): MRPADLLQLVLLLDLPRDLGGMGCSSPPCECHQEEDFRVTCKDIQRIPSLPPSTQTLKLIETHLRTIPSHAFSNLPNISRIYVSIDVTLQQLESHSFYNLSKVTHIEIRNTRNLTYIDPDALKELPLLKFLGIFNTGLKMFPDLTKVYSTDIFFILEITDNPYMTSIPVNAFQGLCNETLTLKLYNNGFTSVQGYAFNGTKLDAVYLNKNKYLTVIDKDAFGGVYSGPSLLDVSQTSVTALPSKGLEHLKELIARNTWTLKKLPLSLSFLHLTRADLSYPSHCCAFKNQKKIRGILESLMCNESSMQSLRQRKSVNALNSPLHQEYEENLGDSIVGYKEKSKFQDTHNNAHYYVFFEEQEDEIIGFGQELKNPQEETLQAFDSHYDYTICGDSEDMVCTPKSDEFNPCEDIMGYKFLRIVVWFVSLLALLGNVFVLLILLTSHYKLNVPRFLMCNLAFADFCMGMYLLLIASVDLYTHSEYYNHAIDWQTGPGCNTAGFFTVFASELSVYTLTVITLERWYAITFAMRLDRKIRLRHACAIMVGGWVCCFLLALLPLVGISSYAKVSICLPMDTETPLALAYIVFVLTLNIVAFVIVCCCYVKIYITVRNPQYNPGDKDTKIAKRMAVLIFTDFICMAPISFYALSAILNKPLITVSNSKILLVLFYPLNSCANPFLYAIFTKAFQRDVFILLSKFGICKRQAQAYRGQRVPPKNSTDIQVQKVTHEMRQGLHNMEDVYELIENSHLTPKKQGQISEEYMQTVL
Sequence of Luciferin 4-monooxygenase (Photinus pyralis) (P08659 whole entry, looked up): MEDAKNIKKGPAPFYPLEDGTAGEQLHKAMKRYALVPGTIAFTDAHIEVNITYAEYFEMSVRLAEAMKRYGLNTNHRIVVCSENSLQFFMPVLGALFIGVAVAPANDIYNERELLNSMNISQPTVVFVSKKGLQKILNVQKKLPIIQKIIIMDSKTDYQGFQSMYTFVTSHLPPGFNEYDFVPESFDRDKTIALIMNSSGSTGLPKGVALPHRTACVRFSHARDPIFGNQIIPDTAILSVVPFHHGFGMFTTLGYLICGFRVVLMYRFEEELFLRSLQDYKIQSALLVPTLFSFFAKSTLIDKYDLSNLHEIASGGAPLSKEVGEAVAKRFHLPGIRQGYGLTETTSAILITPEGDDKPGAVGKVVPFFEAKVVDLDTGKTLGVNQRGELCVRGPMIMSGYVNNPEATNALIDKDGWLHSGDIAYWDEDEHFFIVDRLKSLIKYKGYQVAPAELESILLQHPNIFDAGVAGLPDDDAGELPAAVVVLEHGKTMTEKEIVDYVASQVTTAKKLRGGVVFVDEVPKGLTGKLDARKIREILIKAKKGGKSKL

Compound | Potency [1] | Potency [2] | Potency [3] | Potency [4] | Potency [5] | Potency [6] | Potency [7] | Potency [8] | Potency [9] | Potency [10] | Potency [11] | Potency [12] | Potency [13] | Potency [14] | Potency [15]
C=Cc1ccc(O)c(OC)c1 | inactive | inactive | inactive | inactive | inactive | inactive | inactive | inactive | inactive | inactive | – | – | – | – | –
O=C(Cl)c1ccc(Cl)cc1Cl | inactive | 25.2 µM (active) | inactive | inactive | inactive | inactive | – | inactive | inactive | inactive | inactive | 101 µM (active) | – | – | –
CC(c1cc(C(C)(C)C)cc(C(C)(C)C)c1O)c1cc(C(C)(C)C)cc(C(C)(C)C)c1O | inactive | inactive | inactive | – | – | inactive | inactive | inactive | inactive | inactive | inactive | – | inactive | inactive | –
CC(C=O)c1ccccc1 (stereo not given) | inactive | inactive | inactive | – | – | inactive | – | inactive | inactive | inactive | inactive | inactive | – | – | –
C/C=C/C(=O)OCC(C)C | inactive | inactive | inactive | – | – | inactive | inactive | inactive | inactive | inactive | inactive | inactive | – | – | –
CCCCCCCCc1ccc(Nc2ccc(CCCCCCCC)cc2)cc1 | inactive | inactive | inactive | inactive | inactive | – | inactive | inactive | inactive | inactive | inactive | inactive | 11.9 µM (active) | inactive | –
CC(O)(c1ccc(Cl)cc1)c1ccc(Cl)cc1 | 61.1 µM (active) | inactive | inactive | inactive | 15.4 µM (active) | – | – | – | – | 56.6 µM (active) | inactive | – | – | inactive | –
N#Cc1ccc(C/C(=N/NC(=O)Nc2ccc(OC(F)(F)F)cc2)c2cccc(C(F)(F)F)c2)cc1 | inactive | inactive | inactive | inactive | inactive | inactive | inactive | – | – | inactive | inactive | inactive | – | – | –
Cc1ccc(C=O)cc1 | inactive | inactive | inactive | – | – | inactive | inactive | inactive | inactive | inactive | – | inactive | – | – | –
Nc1cc([N+](=O)[O-])ccc1Cl | inactive | inactive | inactive | inactive | inactive | – | inactive | inactive | inactive | inactive | – | inactive | inactive | inactive | –
O=C1OC(=O)c2cc(-c3ccc4c(c3)C(=O)OC4=O)ccc21 | inactive | inactive | inactive | inactive | inactive | inactive | – | inactive | inactive | inactive | – | inactive | – | – | –
O=C1c2ccccc2C(=O)c2c(Cl)cccc21 | inactive | inactive | inactive | inactive | 28.9 µM (active) | inactive | inactive | – | inactive | – | – | – | inactive | – | inactive
CCC(=O)OC/C=C(\C)CCC=C(C)C | inactive | inactive | inactive | – | – | inactive | inactive | inactive | inactive | inactive | inactive | inactive | – | – | –
CC/C=C(\C)C=O | inactive | inactive | – | inactive | inactive | inactive | inactive | inactive | inactive | inactive | inactive | inactive | – | inactive | –
C=COCCCC | inactive | inactive | – | inactive | inactive | inactive | inactive | inactive | inactive | inactive | – | inactive | – | – | –
CCN(CC)c1ccc(C=O)cc1 | inactive | – | inactive | inactive | – | – | inactive | inactive | inactive | inactive | inactive | inactive | – | – | –
O=C(CCCCCCCCc1cccnc1)N1CCC(C=C(c2ccccc2)c2ccccc2)CC1 | 54.5 µM (active) | inactive | – | – | – | – | – | 13.8 µM (active) | – | 50.5 µM (active) | – | inactive | – | inactive | 21.7 µM (active)
[Cl][Dy]([Cl])[Cl] | inactive | 28.3 µM (active) | – | inactive | inactive | – | inactive | inactive | inactive | inactive | – | inactive | – | – | –
c1ccc(-c2nc3ccccc3[nH]2)cc1 | inactive | 5.64 µM (active) | – | – | – | – | – | inactive | inactive | 89.8 µM (active) | – | inactive | – | – | –
O=[N+]([O-])c1ccc(CO)cc1 | inactive | inactive | inactive | – | – | – | – | inactive | inactive | inactive | – | inactive | – | – | –
CN(C/C=C/c1ccccc1)Cc1cccc2ccccc12 | inactive | inactive | inactive | – | – | – | inactive | inactive | – | 43.8 µM (active) | – | 55.2 µM (active) | – | – | –
